In PubChem BioAssay AID504773 (Broad Institute, 2011):
Measured potencies and affinities stand elsewhere. Calls of active or inactive are those of the source.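 Rule for the calls: active = polarization signal falls with dose and the fitted half-maximal concentration is at or below ten times the sample's top valid dose; inconclusive = flat curve at 30 to 70% inhibition, or poor fit; inactive = signal rises, flat within 30%, or potency beyond limit.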

target: Golgi-associated PDZ and coiled-coil motif-containing protein (Homo sapiens) (UniProt Q9HD26); assay: CAL PDZ peptide-binding inhibitors, dose response, biochemical, fluorescence polarization, Cerulean-tagged CAL PDZ, cherry-picks (AID 504773); conditions: 1 h; series mostly up to 50 µM

outcome, inactive:
CCc1nc(SCC(=O)c2ccccc2)c2c(=O)n(C)c(=O)n(C)c2n1
O=C(CCC(=O)N1CCN(c2ccccc2F)CC1)N1CCN(c2ccccc2)CC1
CCOC(=O)C1=C(C)OC(N)=C(C#N)C1c1cccc(C)c1 (configuration not stated)
COc1ccc(CC(=O)N2CCC(CCC(=O)Nc3ccccc3)CC2)cc1
Cc1ccc(C(=O)NC(=S)N2CCN(c3cc(C)ccc3C)CC2)cc1
CCNC(=S)N(CCN(CC)CC)Cc1cc2cc3c(cc2[nH]c1=O)OCCO3
COCc1cc(C)nc(SCc2ccccc2)c1C#N
CC(CN1CCCC1)OC(=O)C(c1ccccc1)c1ccccc1 (configuration not stated)
O=C(CNCc1ccccc1)Nc1ccc(F)cc1
COC(=O)N/N=C/c1sc(N2CCCCC2)nc1-c1cccs1
CC(C)CNC(=O)COC(=O)CCC(=O)c1ccc(Cl)cc1
Cc1cc(C(=O)Nc2ccccc2Cl)c2ccccc2n1
COc1ccc(CSc2ncnc3sccc23)cc1F
COc1ccc(N2CCN(C(=O)c3cccc4nc(C)oc34)CC2)cc1
COc1cccc(-c2cccc(NC(=O)C3CCN(Cc4ccc(CO)o4)CC3)c2)c1
COc1ccc(C(=O)Nc2ccc(S(=O)(=O)N3CCCC3)cc2)cc1[N+](=O)[O-]
CCCC(=O)OCC(=O)Nc1ccccc1C#N
COc1ccccc1Oc1coc2cc(OC(=O)N3CCOCC3)ccc2c1=O
CCOc1ccc(N(CC(=O)N2CCN(Cc3ccccc3)CC2)S(C)(=O)=O)cc1
COCC(=O)NNC(=O)c1ccc(OC)cc1
O=c1c2cc3c(cc2[nH]c(=S)n1CCN1CCOCC1)OCO3
COc1ccc(OC)c(NC(=O)c2ccc(OC3CSC3)cc2)c1
O=C(NCc1cccs1)c1cccn2c(=O)c3sccc3nc12
O=C(COc1ccccc1)N1CCCCCCC1
CCC(=O)Nc1ccc(S(=O)(=O)NCc2ccco2)cc1
Cc1ccc(NC(=O)CN(C)CC(=O)Nc2cccc(F)c2)cc1S(=O)(=O)N1CCCCCC1
Cc1ccc2cc(C#N)c(N3CCCN(S(=O)(=O)c4ccccc4)CC3)nc2c1
Cn1c(CNC(=O)OC(C)(C)C)n[nH]c1=S
Brc1cccc(CNCC2CCCO2)c1 (configuration not stated)
CCOC(=O)CCC(=O)Nc1ccc(S(=O)(=O)N2CCC(C)CC2)cc1
CC12CCC(C(=O)N(CCCN3CCN(Cc4ccccc4)CC3)C1=O)C2(C)C (configuration not stated)
O=C(NNC(=O)c1ccc(Cl)c(Cl)c1)c1cccnc1
COc1ccc(N2CCN(C3CCCN(Cc4ccc(F)cc4)C3)CC2)cc1 (configuration not stated)
COc1ccc(-n2c(=S)[nH]c3c(sc(=S)n3-c3ccccc3)c2=O)c(OC)c1
COc1ccc(NC(=O)c2cnn(-c3ccccc3)c2C)c(OC)c1
O=C(NC1CCCCCCC1)c1cc([N+](=O)[O-])ccc1Cl
FC(F)(F)Oc1ccc(NC(=S)NCCCN2CCOCC2)cc1
